Here are results for six compounds from PubChem BioAssay (NCATS).

In assay [1] the target is Lysosomal acid glucosylceramidase (Homo sapiens) (UniProt P04062). Description: Glucocerebrosidase-p2 (AID 348; in the data active = potency below about 10 µM; note: potency is the fitted concentration of half-maximal effect). The note with it: purified GBA, blue fluorogenic substrate, 40 min. The essentials:
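Normal human glucocerebrosidase (0.2 nM) with blue fluorogenic substrate (80 uM final) in citrate/phosphate pH 5.9 with 10mM sodium taurocholate, 0.01% tween-20; 40 min RT, NaOH/glycine stop; fluorescence Ex 365/Em 440; AC50 from a titration from 0.6 nM upwards.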

Assay [2] is described as follows: AP1 Signaling Pathway (AID 357; active = well fitted curve in either direction with a large enough effect, not every such curve was filed as active;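 note: ME-180 reporter cells stimulated with EGF at its EC50 level; % is set by controls: 0 for no effect and ±100 for the full control effect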). To be noted: ME-180 AP-1-bla reporter, EGF-induced, beta-lactamase ratio, 5 h; at 7.69 µM (top of the series) unless noted. The essentials: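 AP-1-bla ME-180 cells, Opti-MEM + 0.5% dialyzed FBS, plated overnight 37 °C. Cpd titration + EC50 EGF, 5 h 37 °C. CCF4 2.5 h RT; ex 405, em 460/530 ratio → %activity, AC50.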
The target of assay [3] is Cytochrome P450 1A2 (Homo sapiens) (UniProt P05177). Description: p450-cyp1a2 (AID 410; calls by dose curve; note: potency is the fitted concentration of half-maximal effect;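 for activity change, negative = inhibition: -100% = full effect of reference inhibitor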). To be noted: recombinant CYP1A2, luciferin-ME demethylation, luminescence; series mostly up to 57 µM. An outline of the steps: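 Read-out is luminescence from luciferin produced by CYP1A2 demethylation of Luciferin-ME (100uM, at Km). Detection reagent stopped the 60 min NADPH-dependent reaction; signals were normalized to 57 uM furafylline.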
Sequence of Cytochrome P450 1A2 (Homo sapiens) (P05177 whole entry, looked up): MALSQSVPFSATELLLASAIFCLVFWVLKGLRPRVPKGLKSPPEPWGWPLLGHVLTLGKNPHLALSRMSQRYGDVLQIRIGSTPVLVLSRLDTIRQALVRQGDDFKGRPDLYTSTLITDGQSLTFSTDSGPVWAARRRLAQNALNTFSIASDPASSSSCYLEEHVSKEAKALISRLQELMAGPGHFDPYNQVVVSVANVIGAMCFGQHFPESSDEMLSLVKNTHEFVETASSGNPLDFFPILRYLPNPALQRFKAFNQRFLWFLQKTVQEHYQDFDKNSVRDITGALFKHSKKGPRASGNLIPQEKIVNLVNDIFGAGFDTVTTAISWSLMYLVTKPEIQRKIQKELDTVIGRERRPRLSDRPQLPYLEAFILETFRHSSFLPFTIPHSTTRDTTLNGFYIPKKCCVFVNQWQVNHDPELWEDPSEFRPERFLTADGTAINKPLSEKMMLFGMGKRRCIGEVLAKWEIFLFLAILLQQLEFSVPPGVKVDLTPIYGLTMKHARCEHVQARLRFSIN

Assay [4] in a line: NFAT Signaling Pathway (AID 444; active = well fitted curve in either direction with a large enough effect, not every such curve was filed as active;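 note: carbachol stimulus at about its EC50 of 1 µM final; % is set by controls: 0 for no effect and ±100 for the full control effect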). To be noted: Jurkat NFAT-bla M1, carbachol, beta-lactamase ratio, 5 h; at 7.69 µM (top of the series) unless noted. The essentials:
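Read-out: CCF4 FRET ratio (460 nm/530 nm) after 1 h RT dye loading, used for %activity and AC50 from titration series. Cells: Jurkat NFAT-β-lactamase/M1 line, treated with compound plus 1 uM carbachol for 5 h, 37 °C.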

The nature of assay [5]: Stat Signaling Pathway (AID 446; active = well fitted curve in either direction with a large enough effect, not every such curve was filed as active;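 note: ME-180 cervical cancer cells given 40 pM IL-6 alongside compound; SIE-controlled beta-lactamase reporter measured as 460/530 nm FRET emission ratio; % is set by controls: 0 for no effect and ±100 for the full control effect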). To be noted: ME-180 (cervical carcinoma) SIE beta-lactamase reporter, IL-6 stimulated, 5 h; at 7.69 µM (top of the series) unless noted. An outline of the steps: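 Normalization used AC90 stimulation (300 pM IL-6) and AC90 inhibition (125 nM pan-JAK inhibitor at 40 pM IL-6). The underlying signal is SIE-driven beta-lactamase in ME-180 cells after 5 h IL-6 exposure with compound.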

In assay [6] the target is Glucocorticoid receptor (Homo sapiens) (UniProt P04150). Briefly: GR-GFP Redistribution (AID 450;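 active = compounds whose dose series gives a full or clear partial fitted curve of increased nuclear translocation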; note: potency is the fitted concentration of half-maximal effect). To be noted: U2OS GR-GFP nuclear translocation, laser cytometry, 2 h.
Sequence of Glucocorticoid receptor (Homo sapiens) (P04150 whole entry, looked up): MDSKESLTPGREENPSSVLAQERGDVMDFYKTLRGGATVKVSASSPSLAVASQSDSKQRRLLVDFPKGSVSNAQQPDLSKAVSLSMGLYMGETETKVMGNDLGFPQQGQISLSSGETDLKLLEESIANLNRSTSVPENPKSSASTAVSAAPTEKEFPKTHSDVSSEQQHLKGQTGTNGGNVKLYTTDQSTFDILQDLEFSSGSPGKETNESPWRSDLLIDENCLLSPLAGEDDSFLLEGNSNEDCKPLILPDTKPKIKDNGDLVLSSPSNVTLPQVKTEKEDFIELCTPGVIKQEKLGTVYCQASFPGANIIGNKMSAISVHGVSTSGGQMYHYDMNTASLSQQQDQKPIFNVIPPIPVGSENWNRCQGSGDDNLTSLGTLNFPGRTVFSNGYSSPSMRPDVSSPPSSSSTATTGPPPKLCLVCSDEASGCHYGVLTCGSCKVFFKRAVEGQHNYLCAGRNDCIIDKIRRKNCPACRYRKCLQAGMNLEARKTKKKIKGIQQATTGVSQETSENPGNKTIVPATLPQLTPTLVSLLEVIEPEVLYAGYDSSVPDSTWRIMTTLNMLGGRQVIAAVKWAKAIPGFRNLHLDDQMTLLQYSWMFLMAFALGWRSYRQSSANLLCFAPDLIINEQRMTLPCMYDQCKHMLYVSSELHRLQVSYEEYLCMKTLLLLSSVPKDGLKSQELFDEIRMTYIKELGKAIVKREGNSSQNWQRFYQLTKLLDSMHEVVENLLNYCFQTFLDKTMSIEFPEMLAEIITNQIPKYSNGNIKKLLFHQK
The target is the same in assay [7]. Briefly: GR-EFC Redistribution (AID 451; calls by dose curve; note: potency is the fitted concentration of half-maximal effect). The note with it: CHO-K1 GR-EFC translocation, beta-gal luminescence, 2 h. The essentials:
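Translocation of GR-ED fusion to nuclear EA restores b-gal, read by luminescence after 1 h room-temperature detection. Engineered CHO-K1 biosensor cells, 1,000/well, exposed 2 h at 37 C to titrations up to 46 uM final.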

The target of assay [8] is Mitogen-activated protein kinase 10 (Mus musculus) (UniProt Q61831). Briefly: JNK3 AlphaScreen Assay (AID 530; active = well fitted curve in either direction with a large enough effect, not every such curve was filed as active;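 note: kinase came from lysate of stimulated human HepG2 cells; signal reports phosphorylation of biotinylated GST-cJun 1-79 at Ser73 with 10 µM ATP; % is set by controls: 0 for no effect and ±100 for the full control effect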). To be noted: JNK3 lysate, c-Jun phosphorylation; series mostly up to 57.1 µM. An outline of the steps:
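Kinase buffer: 20 mM Tris-HCl pH 7.6, 10 mM MgCl2, 1 mM DTT, 0.1 mM Na3VO4, 0.01% Tween-20; ATP 10 uM. Substrate biotin-GST-cJun(1-79), enzyme from activated HepG2 lysates. Detection by Ser73 phospho-antibody AlphaScreen.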

Assay [9] concerns the target 3',5'-cyclic-AMP phosphodiesterase 4B (Homo sapiens) (UniProt Q07343). Briefly: qHTS Assay for Inhibitors of PDE-IV (AID 607; active = well fitted activation curve with a large enough effect in the main read-out, with a control signal flat, not every such curve was filed as active; note: % of control where 0% means no effect). To be noted: HEK293 ACTOne CNG channel cells, membrane potential fluorescence; series mostly up to 22.9 µM. The essentials:
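HEK293 ACTOne cells with CNG channel (1000/well), endogenous PDE4; membrane potential dye, compounds up to 22.9 uM final. Fluorescence Ex 535/Em 590; RO 20-1724 (100 uM final) as reference.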
(In general: Quantitative high-throughput screening tests each substance at several concentrations.)

Assay [10] is described as follows: qHTS Assay for Lipid Storage Modulators (AID 1519; calls by dose curve). To be noted: Drosophila S3 cells, BODIPY lipid droplet/cell ratio, laser cytometry, cells loaded with oleic acid; for activity change, negative = inhibition: at 57.5 µM (top of the series). The essentials: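 Cells seeded at 5,000 per well were treated with compounds over a concentration series and loaded with oleic acid (400 uM, as added). Lipid droplet fluorescence (488 nm excitation, 500-530 nm channel) was read by laser-scanning cytometry and normalized to 20 uM Triacsin C.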

Assay [11] addresses Dual specificity protein kinase CLK4 (Homo sapiens) (UniProt Q9HAZ1). Description: qHTS Assay for Inhibitors of CDC-like Kinase 4 (Kinase-Glo Assay) (AID 1770). Note: % is set by controls: 0 for no effect and ±100 for the full control effect; nearly all actives have a fitted effect of over 65% in size. The note with it: recombinant Clk4, Kinase-Glo ATP depletion luminescence; series mostly up to 66.7 µM. An outline of the steps:
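Readout: Kinase-Glo luminescence from ATP left after a 4.5 h room-temperature reaction of 25 nM Clk4 with 100 uM RS peptide and 1 uM ATP (final). Buffer: 25 mM Tris pH 7.5, 10 mM MgCl2.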

The target is the same in assay [12]. Briefly: qHTS Assay for Inhibitors of CDC-like Kinase 4 (ADP-Glo Assay) (AID 1771). Note: % is set by controls: 0 for no effect and ±100 for the full control effect; nearly all actives have a fitted effect of over 70% in size. The note with it: recombinant CLK4, ADP-Glo luminescence; series mostly up to 80 µM. An outline of the steps:
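In this ADP-Glo format, 1 uM ATP and 100 uM RS peptide served as substrates for 25 nM Clk4 in Mg2+/EGTA/DTT/Triton buffer; reactions ran 1 hr at room temperature before luminescent ADP quantification.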

Assay [13] shares this target. Description: qHTS Assay for Inhibitors of CDC-like Kinase 4 (ADP-FP Assay) (AID 1795).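 Note: recombinant human CLK4 phosphorylating RS repeat peptide at 1 µM ATP; % is set by controls: 0 for no effect and ±100 for the full control effect; nearly all actives have a fitted effect of over 60% in size.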 The note with it: Transcreener ADP fluorescence polarization; series mostly up to 50 µM. An outline of the steps: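 FP readout: Orange Transcreener ADP2 tracer (4 nM) plus ADP antibody, read after 30 min at room temperature. Kinase step: 6.25 nM Clk4, 100 uM RS peptide, 1 uM ATP, pH 7.5, 1 h.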

In assay [14] the target is Ubiquitin carboxyl-terminal hydrolase 1 (Homo sapiens) (UniProt O94782). Briefly: Inhibitors of USP1/UAF1: Pilot qHTS (AID 504865).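 Note: rhodamine fluorescence freed from ubiquitin-rhodamine substrate followed over time; top concentration of the series differs between compounds; % is set by controls: 0 for no effect and ±100 for the full control effect; nearly all actives have a fitted effect of over 35% in size.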 The note with it: purified USP1/UAF1, Ub-rhodamine cleavage fluorescence; series mostly up to 54.9 µM. An outline of the steps: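 1nM USP1/UAF1 + cpd, 15 min RT; start w/ Ub-Rho 150nM final; kinetic FL 480/540 nm, 6 reads q60 s. Buffer 50mM HEPES pH 7.8, 0.5mM EDTA, 1mM TCEP, 0.01% Tween-20, 0.1 mg/ml BSA.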
Sequence of Ubiquitin carboxyl-terminal hydrolase 1 (Homo sapiens) (O94782 whole entry, looked up): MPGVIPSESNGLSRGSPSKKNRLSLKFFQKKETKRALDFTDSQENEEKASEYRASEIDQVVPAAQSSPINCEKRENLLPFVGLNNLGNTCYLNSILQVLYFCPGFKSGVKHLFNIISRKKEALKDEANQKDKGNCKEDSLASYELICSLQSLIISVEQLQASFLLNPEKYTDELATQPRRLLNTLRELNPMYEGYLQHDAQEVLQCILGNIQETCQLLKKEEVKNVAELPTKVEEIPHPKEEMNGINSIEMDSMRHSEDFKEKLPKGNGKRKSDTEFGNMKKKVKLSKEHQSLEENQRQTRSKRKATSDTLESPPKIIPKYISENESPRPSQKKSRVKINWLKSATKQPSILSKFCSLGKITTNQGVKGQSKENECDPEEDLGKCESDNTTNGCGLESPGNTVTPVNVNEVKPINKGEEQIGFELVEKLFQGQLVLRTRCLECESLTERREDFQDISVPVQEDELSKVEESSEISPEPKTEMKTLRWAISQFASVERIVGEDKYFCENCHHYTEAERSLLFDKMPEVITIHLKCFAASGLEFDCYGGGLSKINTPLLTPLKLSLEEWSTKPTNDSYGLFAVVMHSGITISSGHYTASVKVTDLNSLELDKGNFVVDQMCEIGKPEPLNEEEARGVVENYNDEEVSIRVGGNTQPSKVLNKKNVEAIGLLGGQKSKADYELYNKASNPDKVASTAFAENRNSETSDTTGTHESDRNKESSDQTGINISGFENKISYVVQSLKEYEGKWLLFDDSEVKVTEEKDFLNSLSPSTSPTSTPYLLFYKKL

Assay [15] is described as follows: Primary qHTS for small molecule stabilizers of the endoplasmic reticulum resident proteome: Secreted ER Calcium Modulated Protein (SERCaMP) assay (AID 1508630). Note: % is set by controls: 0 for no effect and ±100 for the full control effect. The note with it: SH-SY5Y GLuc-SERCaMP (Gaussia luciferase released on ER calcium loss) secretion, thapsigargin, luminescence; series mostly up to 38.4 µM. The essentials: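 The SH-SY5Y reporter protocol was run at 3 concentrations up to 38.3 uM (primary) or 11 concentrations (follow-up): 16 h compound, 100 nM thapsigargin for 4 h, then extracellular luciferase luminescence.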

For assay [16], the target named is Cytochrome P450 3A4 (Homo sapiens) (UniProt P08684). Description: qHTS Assay for Activators of Cytochrome P450 3A4 (AID 885). Note: nearly all actives have a fitted effect of over 65% in size. To be noted: recombinant CYP3A4, Luciferin-PPXE luminescence, 60 min; series mostly up to 57.1 µM. An outline of the steps:
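Human CYP3A4 dealkylates Luciferin-PPXE to luciferin, which luciferase detection converts to light. Substrate was at its KM (25uM), buffer 200mM KPO4, reaction 60 min at RT.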

Assay [17] has as its target Rap guanine nucleotide exchange factor 3 (Homo sapiens) (UniProt O95398). Briefly: Confirmatory qHTS for agonist of cAMP-regulated guanine nucleotide exchange factor 3 (EPAC1) (AID 1645881).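 Note: EPAC1 catalysed release of BODIPY-GDP from Rap1B seen as fluorescence loss; nearly all actives have a fitted effect of over 75% in size.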 To be noted: EPAC1 Rap1B BODIPY-GDP exchange fluorescence, 100% = cAMP control response; series mostly up to 154 µM.
The target in assay [18] is Rap guanine nucleotide exchange factor 4 (Homo sapiens) (UniProt Q8WZA2). Briefly: Confirmatory qHTS for agonist of cAMP-regulated guanine nucleotide exchange factor 4 (EPAC2) (AID 1645884).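 Note: nucleotide exchange releases bodipy-GDP from Rap1 and this lowers its fluorescence; % is set by controls: 0 for no effect and ±100 for the full control effect; nearly all actives have a fitted effect of over 65% in size.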 The note with it: EPAC2 GEF activity, Rap1B-BODIPY-GDP fluorescence, percent relative to cAMP agonist control; series mostly up to 154 µM.
Assay [19] concerns the target Cytochrome P450 3A4 (Homo sapiens) (UniProt P08684). Description: qHTS Assay for Inhibitors and Substrates of Cytochrome P450 3A4 (AID 884). Note: potency is the fitted concentration of half-maximal effect; nearly all actives have a fitted effect of over 50% in size. To be noted: recombinant CYP3A4, Luciferin-PPXE luminescence; series mostly up to 57.1 µM. An outline of the steps: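 Luminescent readout of luciferin produced by CYP3A4 (20 nM) dealkylation of Luciferin-PPXE, 25 uM (its KM). NADPH-driven reaction ran 60 min at RT after 10 min compound preincubation; data scaled to 57 uM ketoconazole as 100% inhibition.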

[20] abbreviates: measured here: cell count channel max response.
Where [21] appears, read: measured here: lipid channel max response.

SMILES strings stand for the structures. Results filed as inconclusive are left out. The source made the active and inactive calls. Unless noted, calls come from the whole dose curve; as a rule, active = well fitted curve in the direction sought with a large enough effect; inconclusive = small, poorly fitted or top-dose-only effect, or another doubt; inactive = no such curve, though single readings can be large; an effect the other way counts as inactive or inconclusive.

Sequence of Cytochrome P450 3A4 (Homo sapiens) (P08684 whole entry, looked up): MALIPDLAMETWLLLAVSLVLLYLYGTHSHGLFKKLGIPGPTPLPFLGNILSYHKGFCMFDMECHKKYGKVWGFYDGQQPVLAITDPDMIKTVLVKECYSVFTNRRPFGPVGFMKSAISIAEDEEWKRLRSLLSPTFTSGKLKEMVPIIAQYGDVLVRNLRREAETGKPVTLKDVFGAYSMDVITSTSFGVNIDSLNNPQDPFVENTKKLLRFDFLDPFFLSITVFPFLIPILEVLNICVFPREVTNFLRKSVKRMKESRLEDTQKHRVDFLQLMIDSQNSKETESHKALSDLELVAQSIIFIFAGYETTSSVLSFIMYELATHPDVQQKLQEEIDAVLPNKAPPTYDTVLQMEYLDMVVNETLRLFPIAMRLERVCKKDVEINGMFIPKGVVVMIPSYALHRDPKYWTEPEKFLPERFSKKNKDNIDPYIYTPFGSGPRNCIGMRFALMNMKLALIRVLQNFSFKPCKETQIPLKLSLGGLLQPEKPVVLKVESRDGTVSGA
Sequence of Lysosomal acid glucosylceramidase (Homo sapiens) (P04062 whole entry, looked up): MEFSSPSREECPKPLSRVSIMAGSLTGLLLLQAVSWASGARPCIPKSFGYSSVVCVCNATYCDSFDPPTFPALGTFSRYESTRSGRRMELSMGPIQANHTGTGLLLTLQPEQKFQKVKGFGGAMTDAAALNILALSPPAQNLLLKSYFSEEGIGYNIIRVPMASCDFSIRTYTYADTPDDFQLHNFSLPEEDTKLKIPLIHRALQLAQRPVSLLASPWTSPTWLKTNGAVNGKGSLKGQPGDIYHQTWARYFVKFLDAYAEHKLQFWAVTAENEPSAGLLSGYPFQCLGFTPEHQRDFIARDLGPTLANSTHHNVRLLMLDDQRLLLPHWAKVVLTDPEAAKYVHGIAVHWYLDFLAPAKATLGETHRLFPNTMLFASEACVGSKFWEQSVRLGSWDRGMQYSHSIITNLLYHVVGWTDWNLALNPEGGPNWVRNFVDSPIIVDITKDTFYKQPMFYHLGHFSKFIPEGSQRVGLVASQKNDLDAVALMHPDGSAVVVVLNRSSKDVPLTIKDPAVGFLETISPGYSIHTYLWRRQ
Sequence of Dual specificity protein kinase CLK4 (Homo sapiens) (Q9HAZ1 whole entry, looked up): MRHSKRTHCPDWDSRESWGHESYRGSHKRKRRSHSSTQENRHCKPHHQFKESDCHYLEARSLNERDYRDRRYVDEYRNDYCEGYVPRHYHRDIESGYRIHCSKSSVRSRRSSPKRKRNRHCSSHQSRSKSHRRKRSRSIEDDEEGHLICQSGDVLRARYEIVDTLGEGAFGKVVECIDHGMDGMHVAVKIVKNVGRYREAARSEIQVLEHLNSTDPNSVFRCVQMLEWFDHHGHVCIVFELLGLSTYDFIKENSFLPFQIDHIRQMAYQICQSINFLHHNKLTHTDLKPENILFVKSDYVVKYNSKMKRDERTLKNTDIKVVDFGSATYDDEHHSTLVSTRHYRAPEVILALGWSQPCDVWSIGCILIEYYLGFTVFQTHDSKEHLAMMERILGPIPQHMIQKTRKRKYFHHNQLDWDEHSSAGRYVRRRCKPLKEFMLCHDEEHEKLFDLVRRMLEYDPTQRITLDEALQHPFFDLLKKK
Sequence of 3',5'-cyclic-AMP phosphodiesterase 4B (Homo sapiens) (Q07343 whole entry, looked up): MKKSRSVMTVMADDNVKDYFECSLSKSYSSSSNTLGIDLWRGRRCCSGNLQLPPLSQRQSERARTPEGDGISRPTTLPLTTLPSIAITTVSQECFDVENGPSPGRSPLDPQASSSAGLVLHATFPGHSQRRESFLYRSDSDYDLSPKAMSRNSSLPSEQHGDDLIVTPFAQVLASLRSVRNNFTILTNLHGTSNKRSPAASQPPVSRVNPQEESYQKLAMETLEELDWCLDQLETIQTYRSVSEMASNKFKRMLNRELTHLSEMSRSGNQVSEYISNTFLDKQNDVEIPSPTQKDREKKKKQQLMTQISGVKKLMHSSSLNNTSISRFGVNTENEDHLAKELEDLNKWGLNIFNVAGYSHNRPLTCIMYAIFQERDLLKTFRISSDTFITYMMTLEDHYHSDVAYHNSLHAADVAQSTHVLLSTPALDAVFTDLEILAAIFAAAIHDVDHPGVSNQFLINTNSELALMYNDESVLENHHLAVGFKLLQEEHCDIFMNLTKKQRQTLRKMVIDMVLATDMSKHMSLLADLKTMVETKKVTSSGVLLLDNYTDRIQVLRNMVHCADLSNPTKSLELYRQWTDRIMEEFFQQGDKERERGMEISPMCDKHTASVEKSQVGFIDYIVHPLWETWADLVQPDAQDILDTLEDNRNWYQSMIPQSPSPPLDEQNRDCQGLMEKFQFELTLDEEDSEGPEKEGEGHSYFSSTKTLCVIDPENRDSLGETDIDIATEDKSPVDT

Take `COc1ncc2nc(-c3ccccc3)c(=O)n(C)c2n1`: the Potency in [1] is > 11.4 µM (inactive); in assay [3], 1.58 µM (active); in assay [6], > 9.22 µM (inactive); in assay [7], > 46 µM (inactive). Moreover, the activity change, negative = inhibition in [2] is -19.1% (inactive); in assay [4], 11.3% (inactive); in assay [10], 6.24% (inactive). In addition, the activity, negative = inhibition in assay [5] was -14.9% (inactive). Also, the call in assay [8] was inactive. The Potency entry in assay [9], in assay [11], in [12], in [13], in [14] and in assay [15] was “inactive” each time. For the same compound, the max response was 20% in [10] (setting [20]) and 24.3% in assay [10] (setting [21]).
For the compound `O=C(c1cc(C(F)(F)F)cc(C(F)(F)F)c1)N1CCC2(CCCN(Cc3nccs3)C2)CC1`, the Potency was > 11.4 µM (inactive) in [1] and > 46 µM (inactive) in assay [7]. Also, the figures for the activity change, negative = inhibition in assay [2] and in assay [10] were -11.4% (inactive) and -19.9% (inactive), respectively. Further, the Potency result in assay [3], in assay [9], in assay [16] and in assay [15] was “inactive” in each case. Also, in assay [5], the activity, negative = inhibition was -17.2% (inactive). Besides, the result in assay [8], in assay [17] and in assay [18] was inactive. For the same compound, the max response in assay [10] (setting [20]) is 17.8%; in assay [10] (setting [21]), -1.38%.
In the case of `N#Cc1cccc(-c2nc3cnc(N4CCOCC4)nc3n(C[C@H]3CCCO3)c2=O)c1`, the Potency was > 11.4 µM (inactive) in assay [1], 0.794 µM (active) in [3], > 9.22 µM (inactive) in assay [6] and > 46 µM (inactive) in assay [7]. Moreover, the results for the activity change, negative = inhibition in assay [2], in assay [4] and in assay [10] were -1.16% (inactive), 1.23% (inactive) and 4.04% (inactive), respectively. Moreover, the activity, negative = inhibition in assay [5] is 6.63% (inactive). Also, in assay [8], the compound was classed as inactive. In addition, the Potency result in [9], in assay [11], in assay [12], in [13], in assay [14] and in [15] was “inactive” throughout. The max response in assay [10] (setting [20]) is 10%; in assay [10] (setting [21]) it was 11.4%.
With `CC(=O)NCCNc1cc(-c2ccccc2CN(C)C)ncn1`, the Potency in assay [1] is > 11.4 µM (inactive); in assay [6] it was > 46 µM (inactive); in assay [7], > 46 µM (inactive). The activity change, negative = inhibition in assay [2] was 3.33% (inactive); in [4], -5.44% (inactive); in assay [10] it was -0.819% (inactive). Besides, the Potency entry in [3], in [11], in assay [12], in assay [13], in assay [14] and in assay [15] was “inactive” throughout. For the same compound, in assay [5], the activity, negative = inhibition was 2.18% (inactive). Also, in [8], the outcome was inactive. Besides, the max response in assay [10] (setting [20]) amounted to 11.1%; in assay [10] (setting [21]), 8.32%.
Take `FC(F)(F)c1ccccc1-c1cc(NCCN2CCOCC2)ncn1`: the Potency in assay [1] was > 11.4 µM (inactive); in assay [3] it was 12.6 µM (active); in assay [6] it was > 46 µM (inactive); in assay [7] it was > 46 µM (inactive). For the same compound, the activity change, negative = inhibition was 10.7% (inactive) in assay [2], 27.7% (inactive) in assay [4] and 5.67% (inactive) in assay [10]. In assay [5], the activity, negative = inhibition is 14.2% (inactive). For the same compound, in [8], the outcome was inactive. Besides, the Potency result in assay [9], in [11], in [12], in assay [13], in assay [14] and in assay [15] was “inactive” throughout. Also, the max response in assay [10] (setting [20]) worked out at 25.8%; in assay [10] (setting [21]), 30.8%.
Regarding `Cc1cccc(CNc2nc(-c3ccc4c(c3)OCO4)nc3ccccc23)c1`, the Potency is > 11.4 µM (inactive) in assay [1]; 0.631 µM (active) in assay [3]; > 46 µM (inactive) in assay [6]; > 46 µM (inactive) in assay [7]; 0.398 µM (active) in assay [19]. Further, the figures for the activity change, negative = inhibition in assay [2] and in assay [10] were -27.3% (inactive) and -7.8% (inactive), respectively. The activity, negative = inhibition in assay [5] is -19.3% (inactive). In addition, the compound was classed as inactive in assay [8], in assay [17] and in assay [18]. Also, the Potency result in assay [16], in [12], in assay [13], in [14] and in assay [15] was “inactive” in each case. The max response in assay [10] (setting [20]) was -19.2%; in assay [10] (setting [21]), -24.8%.
